Measured values reported in PubChem BioAssay (Tox21).
Values joined by “and” are separate entries in the source; they are usually repeats but may differ in a detail not shown here. Equal values may be shown once. Results filed as inconclusive are left out. A call without a number means that no potency is given here. Active and inactive are the calls of the source. Calls follow the shape of the dose curve; as a rule, active = well fitted inhibition curve with a large enough effect in the repeat runs; inconclusive = weak or mixed curves; inactive = no such curve, though single readings can be large or run the other way.

assay: qHTS assay to identify small molecule antagonists of the thyroid receptor (TR) signaling pathway (AID 743065); conditions: GH3.TRE-Luc, T3-stimulated luciferase inhibition, 23.5 h; series mostly up to 70.3 µM; also: nearly all actives have a fitted effect of over 55% in size
Description: U.S. Tox21 Program National Center for Advancing Translational Sciences [NCATS] NIH Chemical Genomics Center [NCGC] U.S. Environmental Protection Agency [EPA] National Institutes of Environmental Health Sciences [NIEHS] National Toxicology Program [NTP] U.S. Food and Drug Administration [FDA] Tox21 Assay Overview: Thyroid receptor (TR), a nuclear hormone receptor, plays an important role in development, proliferation, differentiation, metabolism, brain function, and cardiovascular system. […] To profile the Tox21 10K compound library in TR signaling, a cell-based GH3-TRE-Luc assay (GH3.TRE-Luc cell line, developed by the laboratory of Dr. Albertinka J. Murk, Wageningen University) was used to measure the inhibition of TR. GH3 (rat pituitary tumor) cells stably expressing a TR activity sensor consisting of two TR response elements and a luciferase reporter gene.
Tox21 Assay Protocol Summary: GH3.TRE-Luc cells were dispensed at 1500 cells/4 uL/well into 1536-well white solid bottom plates using a Multidrop Combi dispenser (Thermo Fisher Scientific Inc., Waltham, MA). After the assay plates were incubated at 37 C for 4 hours, 23 nL of library compound or DMSO controls was transferred to the assay plates by a pintool station (Kalypsys, San Diego, CA), followed by addition of 1 ul of T3 (1 nM, final concentration in the wells) to stimulate TR transactivation. The assay plates were incubated at 37 C for 23.5 h, and then 1 uL of CellTiter-Fluor reagent (Promega, Madision, WI) of measuring cytotoxicity was added to each well using a Bioraptr Flying Reagent Dispenser (FRD) workstation (Beckman Coulter, Indianapolis, IN, USA). The plates were incubated at 37 C and 5% CO2 for additional 30 min, and fluorescence intensity was measured by a ViewLux plate reader (PerkinElmer, Shelton, CT). For measuring luciferase reporter gene activity, 4 uL of ONE-Glo Luciferase Assay reagent (Promega) was added to each well using a Bioraptr FRD (Beckman Coulter), followed by 30 min incubation at room temperature. The luminescence intensity of plates was recorded by a ViewLux plate reader (PerkinElmer, Shelton, CT).
Potency is read from the fitted curve at half-maximal effect.

Row | SMILES | Potency
1 | CCc1cccc2c3c([nH]c12)C(CC)(CC(=O)O)OCC3 (stereo not given) | inactive
2 | Cc1ccc(C(C)(C)C)c(O)c1 | 54.5 µM (active)
3 | CC1(C)OC(=O)NC1=O | inactive
4 | Oc1c(Cl)ccc(Cl)c1Cl | inactive
5 | CCCCCCCC/C=C\CCCCCCCC(=O)O | inactive
6 | Nc1ccc(N)c(Cl)c1 | inactive
7 | CCCCCCCCCCCCO | inactive
8 | O=S1(=O)CCCO1 | inactive
9 | Cc1cccc(Nc2ccccc2C(=O)O)c1C | 21.1 µM (active) and 54.5 µM (active)
10 | CC(=O)Nc1ccc2c(c1)Cc1cc(NC(C)=O)ccc1-2 | inactive
11 | CCCCCCCCCCCCCO | inactive
12 | CN(C)CCCN1c2ccccc2Sc2ccc(Cl)cc21 | 13.3 µM (active) and 15.4 µM (active)
13 | O=C1OC2(c3ccccc31)c1cc(I)c(O)c(I)c1Oc1c2cc(I)c(O)c1I | 34.4 µM (active) [middle of 4 runs]
14 | CC(C)[N+](C)(CCOC(=O)C1c2ccccc2Oc2ccccc21)C(C)C | inactive
15 | O=C(O)c1ccc(O)cc1 | inactive
16 | C=CC(=O)OCCCC | inactive
17 | C=C1C[C@H]2[C@@H]3C=C(C)C4=CC(=O)CC[C@]4(C)[C@H]3CC[C@]2(C)[C@@]1(OC(C)=O)C(C)=O | 23.7 µM (active) and 15.7 µM (active)
18 | CN(Cc1cnc2nc(N)nc(N)c2n1)c1ccc(C(=O)N[C@@H](CCC(=O)O)C(=O)O)cc1 | 335 nM (active) and 54.5 nM (active)
19 | C=CCOC(=O)C(=C)C | inactive
20 | CN1CCOCC1 | inactive

Row | SMILES | Potency
21 | Nc1cc(Cl)c(N)c(Cl)c1 | inactive
22 | CCCOCCO | inactive
23 | C=C[C@@]1(C)CC(=O)[C@]2(O)[C@@]3(C)[C@@H](O)CCC(C)(C)[C@@H]3[C@H](O)[C@H](OC(C)=O)[C@@]2(C)O1 | inactive
24 | c1ccc2c(c1)[nH]c1ccccc12 | inactive
25 | [Na+] | inactive
26 | IC(I)I | inactive
27 | CC(=O)O[C@]1(C(C)=O)CC[C@H]2[C@@H]3C=C(C)C4=CC(=O)CC[C@]4(C)[C@H]3CC[C@@]21C | 27.3 µM (active)
28 | O=C1CCc2ccccc2O1 | inactive
29 | C/C=C/C(=O)N(CC)c1ccccc1C | inactive
30 | O=C(O)c1cc(=O)[nH]c(=O)[nH]1 | inactive
31 | CC1(C)C(C=C(Cl)Cl)C1C(=O)OCc1cccc(Oc2ccccc2)c1 (stereo not given) | inactive
32 | C[C@]12CC[C@@H]3c4ccc(O)cc4CC[C@H]3[C@@H]1CC[C@@H]2O | 27.3 µM (active) and 30.6 µM (active)
33 | Cc1ccc(S(=O)(=O)O)cc1C | inactive
34 | C1COCCN1 | inactive
35 | CN(C)/N=N/c1nc[nH]c1C(N)=O | inactive
36 | CC1(C)O[C@@H]2C[C@H]3[C@@H]4C[C@H](F)C5=CC(=O)C=C[C@]5(C)[C@@]4(F)[C@@H](O)C[C@]3(C)[C@]2(C(=O)CO)O1 | inactive
37 | Nc1cc([N+](=O)[O-])ccc1C(=O)O | inactive
38 | CC(C)(C)c1cccc(C(C)(C)C)c1O | inactive
39 | COC(=O)C(C)Oc1ccc(Oc2ncc(C(F)(F)F)cc2Cl)cc1 (stereo not given) | inactive
40 | FC(F)(F)C(Cl)Br (stereo not given) | inactive
